Results as given in article PMC5540273 (PLoS ONE, 2017).

Key:
Details in all cases: concentration: 1 μM, replicates: in singlicate; n = 1
[1] = test system: T1, JNK2
T1 construct: gene MAPK9

[2] = test system: T2, JNK3
T2 construct: gene MAPK10

[3] = test system: KIT-autoinhibited
[4] = test system: KIT
[5] = test system: LATS1
[6] = test system: LATS2
[7] = test system: LCK
[8] = test system: LIMK1
[9] = test system: LIMK2
[10] = test system: T3, LKB1
T3 construct: gene STK11
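Note: KINOMEscan kinase panel screen.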

| Compound | %Inh [1] [%] | %Inh [2] [%] | %Inh [3] [%] | %Inh [4] [%] | %Inh [5] [%] | %Inh [6] [%] | %Inh [7] [%] | %Inh [8] [%] | %Inh [9] [%] | %Inh [10] [%] |
| --- | --- | --- | --- | --- | --- | --- | --- | --- | --- | --- |
| Nc1ncnc2c1ncn2-c1ccc(Cl)cc1 [AH2635] | 0 | 0 | 0 | 65 | 0 | 24 | 24 | 0 | 6 | 10 |
| CCCC(=O)Nc1n[nH]c2ncc(-c3cccc4ccccc34)cc12 [SB-642057] | 21 | 0 | 0 | 12 | 0 | 25 | 20 | 9 | 0 | 0 |
| OCCCNc1nccc(-c2c(-c3cccc(C(F)(F)F)c3)nn3cc(C(F)(F)F)ccc23)n1 [GW630813] | 13 | 15 | 13 | 2 | 0 | 0 | 0 | 0 | 12 | 16 |
| CCC(=O)c1c(-c2ccccc2)c2cc(Cl)ccc2c(=O)n1Cc1ccc(C(=O)O)cc1 | 93.4 | 94.6 | 0 | 39 | 2 | 0 | 0 | 2 | 0 | 1 |
| Cl.c1ccc(Cn2cnc3cc(Nc4ncnc5ccccc45)ccc32)cc1 [GW272142] | 7 | 0 | 4 | 0 | 0 | 0 | 25 | 0 | 4 | 0 |
| CCn1c(-c2ccoc2)nc2cnccc21 [SB-733887] | 0 | 0 | 61 | 5 | 19 | 60 | 35 | 10 | 6 | 0 |
| CN(C)c1cc(-c2ccc3c(N)n[nH]c3c2)nc(N)n1 [GSK2219329] | 11 | 4 | 81 | 7 | 0 | 2 | 17 | 0 | 14 | 0 |
| COc1ccc(-c2cc3c(C)nc(N)nc3n([C@H]3CC[C@H](OCCO)CC3)c2=O)cn1 | 0 | 0 | 0 | 7 | 26 | 11 | 0 | 13 | 0 | 40 |
| COc1ccc(-c2cc3c(C)nc(N)nc3n([C@H]3CC[C@H](O)CC3)c2=O)cn1 | 0 | 0 | 0 | 0 | 0 | 7 | 0 | 0 | 0 | 0 |
| Nc1ncnc2c1ncn2-c1cccc2ccccc12 [SKF-97184] | 0 | 0 | 20 | 8 | 18 | 0 | 0 | 0 | 0 | 92.8 |
| COc1cc2ncn(-c3cc(OCc4ccc(S(C)(=O)=O)cc4)c(C(N)=O)s3)c2cc1OC [GW869979] | 18 | 18 | 21 | 0 | 0 | 39 | 12 | 11 | 16 | 25 |
| Cc1ccccc1COc1cc(-n2cnc3cc(Cl)ccc32)sc1C(N)=O [GW813349] | 0 | 0 | 0 | 0 | 0 | 61 | 0 | 0 | 13 | 0 |
| Cc1nc(N(C)[C@H]2CN(C(=O)CC#N)CC[C@H]2C)c2cc[nH]c2n1 | 0 | 0 | 0 | 0 | 7 | 13 | 0 | 0 | 16 | 0 |
| O=C(Nc1n[nH]c2cc(-c3ccccc3F)ccc12)C1CC1 [SB-733371] | 16 | 15 | 0 | 10 | 27 | 0 | 6 | 0 | 0 | 30 |
| O=C(NCc1cccs1)c1cc(C(=O)c2c(Cl)cccc2Cl)c[nH]1 [GW823670] | 0 | 0 | 4 | 0 | 0 | 0 | 0 | 6 | 0 | 49 |
| CN1C(=O)C(Nc2ccccc2)=C(c2ccccc2)C1=O [SB-300079] | 0 | 0 | 17 | 0 | 0 | 0 | 0 | 0 | 0 | 13 |

| Compound | %Inh [1] [%] | %Inh [2] [%] | %Inh [3] [%] | %Inh [4] [%] | %Inh [5] [%] | %Inh [6] [%] | %Inh [7] [%] | %Inh [8] [%] | %Inh [9] [%] | %Inh [10] [%] |
| --- | --- | --- | --- | --- | --- | --- | --- | --- | --- | --- |
| Fc1cccc(CSc2nnc(-c3ccc4c(c3)CCO4)o2)c1 | 4 | 4 | 6 | 5 | 20 | 31 | 0 | 0 | 0 | 16 |
| Nc1nc(-c2ccccc2F)c(-c2ccnc3ccccc23)s1 [GW560459] | 87 | 87 | 0 | 9 | 0 | 0 | 11 | 1 | 0 | 0 |
| COc1cccc(C2=C(Nc3cccc(C(=O)O)c3)C(=O)NC2=O)c1 [SB-390770] | 24 | 17 | 0 | 0 | 0 | 0 | 37 | 0 | 10 | 0 |
| C[C@@H]1CC[C@H](C(=O)NC2CCCCC2)CN1c1cc(-c2ccc3c(N)n[nH]c3c2)nc(N)n1 [GSK2291363] | 30 | 10 | 10 | 27 | 0 | 72 | 24 | 0 | 11 | 23 |
| Cc1cccc(-c2cc(-c3c[nH]nc3-c3ccccn3)ccn2)c1 [GW679395] | 66 | 73 | 0 | 35 | 0 | 3 | 78 | 0 | 13 | 0 |
| FC(F)(F)c1ccc(-c2ncn(CCCN3CCOCC3)c2-c2ccncc2)cc1 [SB-217780] | 53 | 55 | 0 | 20 | 0 | 27 | 0 | 0 | 0 | 23 |
| O=C1NC(=O)C(c2ccccc2)=C1Nc1cccc(O)c1 [SB-390534] | 13 | 4 | 0 | 10 | 21 | 0 | 24 | 0 | 0 | 0 |
| Nc1nccc2scc(-c3ccc4c(c3)CCN4C(=O)Cc3ccccc3)c12 [GSK2576924] | 10 | 0 | 5 | 74 | 0 | 0 | 11 | 3 | 14 | 9 |
| CCC(=O)c1c(-c2ccccc2)c2cc(Cl)ccc2c(=O)n1Cc1cc(S(C)(=O)=O)n(CC(N)=O)n1 | 99 | 99.2 | 4 | 6 | 0 | 0 | 3 | 0 | 0 | 37 |
| O=C(NCCNc1ccnc(Nc2ccc(F)cc2)n1)Nc1ccc2c(c1)OCO2 [GSK1379882] | 10 | 3 | 0 | 34 | 0 | 17 | 0 | 0 | 0 | 25 |
| CCc1nc(-c2cccc(C)c2)c(-c2ccncc2)s1 | 76 | 90.3 | 0 | 42 | 4 | 0 | 24 | 0 | 0 | 35 |
| COc1cc2ncn(-c3cc(OCCCc4ccccc4)c(C(N)=O)s3)c2cc1OC [GSK205189] | 21 | 12 | 0 | 13 | 0 | 15 | 16 | 0 | 0 | 0 |
| COc1cc2ncn(-c3cc(OCc4ccncc4Br)c(C(N)=O)s3)c2cc1OC [GW854278] | 5 | 5 | 5 | 24 | 22 | 0 | 25 | 0 | 8 | 0 |
| Cc1nnc(-c2ccc3ncn(-c4ccc(S(C)=O)cc4)c3c2)o1 (centres unmarked) | 0 | 0 | 0 | 29 | 43 | 8 | 10 | 19 | 6 | 9 |
| O=C(Nc1n[nH]c2nc(-c3ccccc3)c(Br)cc12)C1CC1 [SB-708998] | 0 | 0 | 9 | 31 | 0 | 0 | 23 | 19 | 12 | 0 |
| CC(C)(C)c1ccc(C(=O)Nc2cn3cc(-c4ccccc4)ccc3n2)cc1 | 0 | 0 | 0 | 92.6 | 0 | 0 | 8 | 10 | 0 | 15 |
